# Source: PubChem BioAssay AID504534 (National Center for Advancing Translational Sciences (NCATS), 2011)
# Results filed as inconclusive are left out. Entries that show only a call come without a potency. Active and inactive are the calls of the source. Calls come from the whole dose curve; as a rule, active = well fitted curve in the direction sought with a large enough effect; inconclusive = small, poorly fitted or top-dose-only effect, or another doubt; inactive = no such curve, though single readings can be large or run the other way.
# Assay: Secondary Assay for Inhibitors of Human Cdc-like kinase 4 (Clk4): HEK-293 Cell Viability Assay;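 note: cytotoxic hits lower the ATP light signal so activity reflects loss of viability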
# Conditions: HEK-293 viability, ATP luminescence (CellTiter-Glo), 24/48 h; series mostly up to 46.1 µM
# Description: NIH Molecular Libraries Probe Production Centers Network [MLPCN] NIH Chemical Genomics Center [NCGC] MLPCN Grant: 1R03MH084827-01 Assay Submitter (PI): Tom Misteli NCGC Assay Overview: Cytotoxicity of the active compounds in the Clk4 screens was assessed using the CellTiter-Glo Luminescent Cell Viability Assay kit (Promega, USA) in the HEK-293 (ATCC) cell line. CellTiter-Glo measures the intracellular ATP present in metabolically active cells using Ultra-Glo as the luciferase to detect ATP levels. In brief, the luciferase in the buffer catalyzes the oxidation of luciferin to oxyluciferin and light which is dependent on ATP. […] Wells treated with various concentrations of cycloheximide (Sigma) and DMSO, and wells with media alone were used as positive and negative controls, respectively. […] [1] http://www.promega.com/tbs/tb288/tb288.pdf
# NCGC Assay Protocol Summary: HEK-293 cells were grown in a flask up to 80% confluence. Cells were trypsinized, washed, and resuspended in MEM Eagle + 10% FBS + 1% pen-strep media at a concentration of 120 cells/uL. Five uL/well of cell solution was dispensed into a 1536-well assay plates (Greiner, solid white medium-binding plates) with Aurora Discovery BioRAPTR Flying Reagent Dispenser (FRD; Beckton-Dickenson). Cells were pre-incubated at 37 degree Celsius, 5% CO2 for four hours. Compound and control solutions (23nL) were then transferred to the assay plate using the Kalypsys 1536-pin tool. Assay plates were re- incubated at 37 degree Celsius, 5% CO2. After 24 or 48 hours, five uL of CellTiter Glo detection reagent was added. Luminescence signal was read with Perkin Elmer ViewLux plate reader after 30 min room temperature incubation.
# Potency is the fitted concentration of half-maximal effect.
row,Structure (SMILES),Potency
1,Cc1cccc(CNc2ncnc3ccc(-c4ccc5c(c4)OCO5)cc23)c1,inactive
2,Cc1cccc(CNc2ncnc3ccc(-c4ccc5c(ccn5C)c4)cc23)c1,inactive
3,Cc1ccc(CNc2ncnc3cc(-c4ccc5c(c4)OCO5)ccc23)o1,inactive
4,OCc1ccc(-c2ccc3ncnc(NCCc4cnc[nH]4)c3c2)o1,inactive
5,c1nc(N2CCOCC2)c2cc(-c3ccc4c(c3)OCO4)ccc2n1,inactive
6,Cc1nc(CCN(C)c2ncnc3ccc(-c4ccc5c(c4)OCO5)cc23)cs1,inactive
7,c1csc(CNc2ncnc3ccc(-c4ccc5c(c4)OCCO5)cc23)c1,inactive
8,c1nc(NCCc2cnc[nH]2)c2ccc(-c3ccc4c(c3)OCO4)cc2n1,inactive
9,Cc1cccc(CNc2ncnc3ccc(-c4cccnc4)cc23)c1,inactive
10,COc1cccc(-c2ccc3ncnc(NCc4ccc5c(c4)OCO5)c3c2)c1,inactive
11,Cc1csc(CNc2ncnc3ccc(-c4ccc5c(c4)OCO5)cc23)n1,inactive
12,Clc1ccccc1-c1ccc2ncnc(NCc3ccc4c(c3)OCO4)c2c1,inactive
13,CC(C)(C)CNc1ncnc2ccc(-c3ccc4c(c3)OCO4)cc12,inactive
14,Cc1csc(CNc2ncnc3ccc(-c4cccc(Cl)c4)cc23)c1,inactive
15,Cc1ccc(CN(C)c2ncnc3ccc(-c4ccc(CO)o4)cc23)o1,12.5 µM (active)
16,Cc1cccc(CNc2ncnc3ccc(-c4ccoc4)cc23)c1,inactive
17,c1nc(NCc2ccoc2)c2cc(-c3ccc4c(c3)OCO4)ccc2n1,inactive
18,c1coc(CCNc2ncnc3ccc(-c4ccc5c(c4)OCO5)cc23)c1,inactive
19,Cc1cccc(CNc2ncnc3ccc(-c4ccc5c(c4)OCCO5)cc23)c1,inactive
20,Cc1nc(CNc2ncnc3ccc(-c4ccc5c(c4)OCO5)cc23)cs1,inactive

row,Structure (SMILES),Potency
1,CN1CCN(c2ncc3nc(-c4cn(C)c5ccccc45)c(=O)n(Cc4cccs4)c3n2)CC1,8.88 µM (active)
2,O=C(O)c1ccc(-c2ccc3ncnc(NCc4nccs4)c3c2)o1,inactive
3,CN(Cc1ncc[nH]1)c1ncnc2ccc(-c3ccc4c(c3)OCO4)cc12,inactive
4,CCN(Cc1sccc1C)c1ncnc2ccc(-c3ccc4c(c3)OCO4)cc12,inactive
5,Cc1nc(CNc2ncnc3ccc(-c4ccoc4)cc23)cs1,inactive
6,Cc1cc(CNc2ncnc3ccc(-c4ccc5c(c4)OCO5)cc23)c(C)o1,inactive
7,c1csc(CNc2ncnc3ccc(-c4ccc5c(c4)OCO5)cc23)n1,inactive
8,c1coc(CNc2ncnc3ccc(-c4ccc5c(c4)OCO5)cc23)c1,inactive
9,c1cncc(CNc2ncnc3ccc(-c4ccoc4)cc23)c1,inactive
10,CC(Nc1ncnc2ccc(-c3ccc4c(c3)OCO4)cc12)c1ccco1 (stereo not given),inactive
11,c1nc(N2CCC(N3CCCC3)CC2)c2cc(-c3ccc4c(c3)OCO4)ccc2n1,inactive
12,CCOC(=O)c1ccoc1-c1ccc2ncnc(NCCc3cnc[nH]3)c2c1,inactive
13,Cc1ccc(CNc2ncnc3ccc(-c4ccc5c(c4)OCO5)cc23)s1,inactive
14,Fc1cccc(CNc2ncnc3ccc(-c4ccccc4Cl)cc23)c1,inactive
15,c1csc(CNc2ncnc3cc(-c4ccc5c(c4)OCO5)ccc23)c1,inactive
16,CN(CC1CCCCO1)c1ncnc2ccc(-c3ccc4c(c3)OCO4)cc12 (stereo not given),inactive
17,O=C(O)c1ccc(-c2ccc3ncnc(NCC4CCCO4)c3c2)o1 (stereo not given),inactive
18,c1cncc(CNc2ncnc3ccc(-c4ccc5c(c4)OCCO5)cc23)c1,inactive
19,Cc1ccc(CNc2ncnc3ccc(-c4ccoc4)cc23)o1,inactive
20,COc1cccc(-c2ccc3ncnc(NCc4cc(C)cs4)c3c2)c1,inactive
